Here are results for 12 molecules from PubChem BioAssay.

Active and inactive are the calls of the source. Unless noted, how the calls were made is not given here.

A short description of test [1]: HepG2 liver cancer cell viability effects, profiling panel, resazurin fluorescence, 24 h, PK04 Diversity Set (AID 1172). Further: test concentration not given here. The settings on record: higher = more signal. (The colour change of resazurin is a common sign of viable cells or microbes.)
Test [2] in a line: basal S. cerevisiae growth modulation, no modifier, primary screen, OD600, strain BY4716, 24 h, basal condition (AID 1173). The settings on record: OD600, 24 h, higher = more signal, called active from +8 up or from −8 down.
Test [3] can be described thus: MM1S myeloma cell viability, profiling panel, resazurin fluorescence, basal, 24 h, PK04 Diversity Set (AID 1174).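 Further: MM1S multiple myeloma cell line; test concentration not given here.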 Conditions: higher = more signal, called active from +8 up or from −8 down.
For test [4], the target named is Dihydroorotate dehydrogenase (quinone), mitochondrial (Plasmodium falciparum (isolate 3D7)) (UniProt Q08210). Put plainly: PfDHODH enzyme inhibitors, primary screen, biochemical, C-terminal His tag, absorbance 600 nm (AID 1175).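 Further: recombinant parasite enzyme with a five histidine tag at its C terminus; test concentration not given here.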 Conditions: DCIP absorbance 600 nm, higher = more signal, called active from +8 up or from −8 down.
Test [5] can be described thus: P. aeruginosa biofilm formation inhibitors, primary screen, strain PAO1, LB-PBS medium, absorbance 600 nm (AID 1176). Further: test concentration not given here. The settings on record: P. aeruginosa PAO1 growth/biofilm, A600, 12 h; higher = more signal.
Test [6] is described as follows: S. cerevisiae RM11-1a growth modifiers, primary screen, strain RM11-1a, OD600, basal, 24 h (AID 1177).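 Further: cultures grown under basal conditions with no added stressor; test concentration not given here.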 Conditions: OD600, 24 h, higher = more signal, called active from +8 up or from −8 down.
Test [7] in a line: E. coli acrAB mutant growth effects, primary screen, E. coli filamentation inducers, strain DRC39, OD650, 24 h (AID 1178).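 Further: growth measured as culture turbidity by optical density at 650 nm; test concentration not given here.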 Conditions: higher = more signal, called active from +8 up or from −8 down.
Test [8] is described as follows: E. coli acrAB mutant growth effects, primary screen, E. coli filamentation inducers, strain DRC39, OD650, 48 h (AID 1179).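 Further: screen aims at cell division blockers that make cells filament.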 The settings on record: E. coli DRC39 delta-acrAB growth, higher = more signal, called active from +8 up or from −8 down.
Test [9] is described as follows: RPMI8226 myeloma cell viability, profiling panel, resazurin fluorescence, basal, 24 h, PK04 Diversity Set (AID 1180).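 Further: RPMI8826 multiple myeloma cell line at 5000 cells per well; test concentration not given here.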 The settings on record: higher = more signal.
Test [10] addresses E3 ubiquitin-protein ligase XIAP (Homo sapiens) (UniProt P98170). As to the kind of experiment: XIAP binders, primary screen, biophysical, small-molecule microarray, fluorescence 635 nm (AID 1181).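 Further: score merges 667 nm emission and signal to noise over triplicate slides.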 The settings on record: small-molecule microarray binding, higher = more signal.

Chain of E3 ubiquitin-protein ligase XIAP (Homo sapiens) (P98170 whole entry, looked up): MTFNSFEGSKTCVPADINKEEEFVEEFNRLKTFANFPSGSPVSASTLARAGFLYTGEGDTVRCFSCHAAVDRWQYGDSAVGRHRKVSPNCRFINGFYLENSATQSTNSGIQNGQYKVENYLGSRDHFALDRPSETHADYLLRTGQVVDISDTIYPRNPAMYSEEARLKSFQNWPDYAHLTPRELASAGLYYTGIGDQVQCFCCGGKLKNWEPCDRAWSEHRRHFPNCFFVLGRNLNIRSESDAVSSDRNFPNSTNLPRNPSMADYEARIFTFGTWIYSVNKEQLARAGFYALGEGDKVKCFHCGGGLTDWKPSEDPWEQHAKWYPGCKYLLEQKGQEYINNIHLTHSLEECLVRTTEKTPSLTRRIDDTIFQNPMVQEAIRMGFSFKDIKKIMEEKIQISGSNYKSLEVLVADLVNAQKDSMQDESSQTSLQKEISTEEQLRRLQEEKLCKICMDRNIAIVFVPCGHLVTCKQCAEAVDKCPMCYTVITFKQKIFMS
Chain of Dihydroorotate dehydrogenase (quinone), mitochondrial (Plasmodium falciparum (isolate 3D7)) (Q08210 whole entry, looked up): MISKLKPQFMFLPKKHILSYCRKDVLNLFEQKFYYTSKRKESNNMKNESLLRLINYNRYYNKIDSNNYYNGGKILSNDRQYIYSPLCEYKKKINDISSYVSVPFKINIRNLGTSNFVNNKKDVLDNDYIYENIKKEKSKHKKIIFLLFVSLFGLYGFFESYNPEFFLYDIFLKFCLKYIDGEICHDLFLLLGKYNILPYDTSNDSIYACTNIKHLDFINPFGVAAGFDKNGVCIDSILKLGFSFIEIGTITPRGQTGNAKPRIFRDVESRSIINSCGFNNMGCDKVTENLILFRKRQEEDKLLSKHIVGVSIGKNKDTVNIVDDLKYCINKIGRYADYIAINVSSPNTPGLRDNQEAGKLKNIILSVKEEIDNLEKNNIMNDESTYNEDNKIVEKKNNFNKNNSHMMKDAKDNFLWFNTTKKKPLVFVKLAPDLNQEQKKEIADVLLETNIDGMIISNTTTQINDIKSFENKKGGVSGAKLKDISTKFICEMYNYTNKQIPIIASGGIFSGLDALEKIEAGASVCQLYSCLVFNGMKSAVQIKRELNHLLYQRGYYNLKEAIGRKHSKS

Regarding `COC(=O)[C@H](C)NC(=O)CCC1CC(OC(=O)NCCc2ccc(F)cc2)CC2(CCCC(COC(=O)NCC3CCCCC3)O2)O1` (stereo not given in full), the z-score in test [1] is 0.427; in [2], -0.491 (inactive); in test [3] it was 1.05 (inactive); in test [5] it was -0.919 (inactive); in test [6], 0.363 (inactive); in [7], -0.603 (inactive). The values for the z-score in test [8] and in test [9] were -0.741 (inactive) and 0.13, respectively. Besides, the composite z-score in test [4] was -2.53 (inactive); in test [10], 0.514.
Take `COC(=O)[C@H](C)NC(=O)CCC1CC(OC(=O)NCc2cccc3ccccc23)CC2(CCCC(COC(=O)NCc3cccc(C(F)(F)F)c3)O2)O1` (stereo not given in full): the z-score in test [1] is -0.599; in test [2], -0.458 (inactive); in test [3], 0.47 (inactive); in test [5], 0.593 (inactive); in [6] it was -0.968 (inactive); in [7], -0.289 (inactive). Further, the figures for the z-score in [8] and in test [9] were -0.456 (inactive) and 0.297, respectively. The composite z-score in test [4] is -1.5 (inactive); in test [10] it was 0.14.
`CC=CC1=C(CO)[C@H](O)[C@H]2O[C@H]2[C@@H]1O`: the z-score in [1] was -0.504; in [2], -0.299 (inactive); in [3], 0.133 (inactive); in test [5] it was -0.102 (inactive); in test [6] it was 0.39 (inactive); in test [7], 0.615 (inactive). Further, the results for the z-score in test [8] and in test [9] were -0.442 (inactive) and 0.694, respectively. The composite z-score was 0.781 (inactive) in test [4] and -0.204 in test [10].
Regarding `CCN(CC)CC(O)CN1CCCCc2nc(C)c(C)cc21` (stereo not given), the z-score in test [1] was -0.148; in [2] it was -0.571 (inactive); in test [3], 0.423 (inactive); in test [5] it was 0.711 (inactive); in test [6], -1.48 (inactive); in test [7], 0.721 (inactive). Also, the z-score in test [8] is 0.0142 (inactive); in test [9], 0.259. For the same molecule, the composite z-score is -2.78 (inactive) in test [4] and -0.271 in test [10].
Take `CCCCOC(OCCCC)C(O)CSc1ccc2ccccc2c1` (stereo not given): the z-score is -0.879 in test [1]; -2.07 (inactive) in test [2]; -1.99 (inactive) in test [3]; 0.344 (inactive) in test [5]; 0.363 (inactive) in [6]; 0.872 (inactive) in [7]. Further, the z-score was 1.01 (inactive) in test [8] and -1.37 in test [9]. Besides, the results for the composite z-score in test [4] and in test [10] were -0.161 (inactive) and 0.0506, respectively.
With `CC(CCN1CCCc2nc(C)c(C)cc21)=NO[C@H](C)c1cn([C@H](CO)Cc2ccccc2)nn1`, the z-score is -0.325 in [1]; 0.454 (inactive) in [2]; 0.307 (inactive) in [3]; -0.291 (inactive) in [5]; 0.512 (inactive) in test [6]; -0.801 (inactive) in test [7]. The z-score in test [8] is -0.922 (inactive); in [9], 0.0883. For the same molecule, the composite z-score in [4] is 1.27 (inactive); in [10], 0.0015.
On to `C#CCCCON=C1C[C@@H](O)[C@@H](O)[C@@H]2[C@@H]3C(=O)N(C[C@@H]4CCCO4)C(=O)[C@@H]3CC[C@@H]12`, for which the z-score in test [1] was 0.475; in [2], 0.43 (inactive); in test [3], 0.0893 (inactive); in [5] it was 0.14 (inactive); in test [6] it was -0.399 (inactive); in test [7], 0.534 (inactive). The z-score in [8] is 0.802 (inactive); in test [9], 0.199. The composite z-score in test [4] is -0.85 (inactive); in test [10], -0.0303.
Consider `CC(=O)OC[C@H]1O[C@@H](ON=C(C)CCN2CCCCc3nc(C)c(C)cc32)[C@H](OC(C)=O)[C@@H](OC(C)=O)[C@@H]1OC(C)=O`, for which the z-score is -0.077 in [1]; -0.436 (inactive) in test [2]; 0.382 (inactive) in test [3]; -0.679 (inactive) in [5]; -1.15 (inactive) in [6]; -1.24 (inactive) in test [7]. Moreover, the z-score in test [8] was -0.816 (inactive); in [9], -0.0356. Besides, the composite z-score in [4] was -2.52 (inactive); in [10], 0.0899.
Consider `CCN1C(=O)[C@H]2[C@H]3[C@H](O)[C@H](O)CC(=NOC[C@@H](O)COCc4ccco4)[C@H]3CC[C@H]2C1=O`, for which the z-score in test [1] is -0.92; in test [2] it was -0.54 (inactive); in [3], -0.809 (inactive); in [5], -0.425 (inactive); in [6] it was -0.178 (inactive); in test [7], -0.0557 (inactive). Besides, the figures for the z-score in [8] and in [9] were 0.322 (inactive) and -1.23, respectively. In addition, the figures for the composite z-score in [4] and in test [10] were -0.164 (inactive) and -0.0948, respectively.
With `CO[C@@H](C1CCCCC1)[C@@H](C)[C@H](OCc1cccc(Br)c1)[C@@H](C)CO`, the z-score was 0.414 in test [1]; -2.13 (inactive) in [2]; -0.885 (inactive) in test [3]; -0.127 (inactive) in test [5]; -0.0839 (inactive) in test [6]; -0.275 (inactive) in test [7]. Moreover, the values for the z-score in test [8] and in test [9] were -0.776 (inactive) and -0.835, respectively. The results for the composite z-score in [4] and in [10] were 0.0434 (inactive) and -0.16, respectively.
For `CCOC(=O)[C@H](CC(C)C)NC(=O)CCC1CC(OC(=O)NCc2ccc3c(c2)OCO3)CC2(CCCC(COC(=O)NCc3ccccc3)O2)O1` (stereo not given in full), the z-score in test [1] was 1.32; in test [2] it was 0.918 (inactive); in test [3], 0.624 (inactive); in [5], -0.282 (inactive); in [6], 1.26 (inactive); in test [7], 0.533 (inactive). Besides, the z-score in [8] is -0.0559 (inactive); in test [9], 0.836. Moreover, the composite z-score was -0.047 (inactive) in test [4] and 0.0727 in [10].
Take `CC(CCC(=O)OC[C@H]1O[C@H](C#Cc2ccccc2)C=C[C@@H]1Oc1ccc(C)cc1)=NOC[C@@H](C)[C@H](OCc1ccccc1)C(C)C`: the z-score is 0.38 in test [1]; 0.513 (inactive) in test [2]; 0.258 (inactive) in test [3]; -0.503 (inactive) in test [5]; -0.222 (inactive) in [6]; 0.0786 (inactive) in [7]. The z-score was -0.931 (inactive) in test [8] and 0.306 in test [9]. Moreover, the composite z-score in test [4] is 0.615 (inactive); in test [10], -0.227.
